From PubChem BioAssay AID1159580 (chemical genetic matrix, 2015)
Values joined by “and” are separate entries in the source; they are usually repeats but may differ in a detail not shown here. Equal entries are not always repeated. Among all 5,500 compounds or so, about 2,000 (36%) were called active. Inconclusive results (about 18%) are left out. Cut-off read from the data, not from the text of the source: active = normalized growth mostly below about 0.91 (no sharp cut-off); inconclusive = no clear call, values can overlap the other calls; inactive = mostly above about 0.92. This is one part of the list.

Assay: chemical genetic growth profiling, strain panel (AID 1159580);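 note: tested at 20 µM; growth read once vehicle control cultures reached saturation at 30 °C; 1 = growth at the plate median or of vehicle wells; lower values mean less growth of the strain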
Conditions: growth OD

Measured: normalized growth

Nc1nc(N)c2nc(-c3ccccc3)c(N)nc2n1
inactive: S. cerevisiae deletion strains, locus YJR075W, strain HOC1, stronger effect = lower value 1.01 | S. cerevisiae deletion strains, locus YKL009W, strain mrt4, stronger effect = lower value 1.02 | S. cerevisiae deletion strains, locus YKL068W, stronger effect = lower value 1 | S. cerevisiae deletion strains, locus YKL085W, strain MDH1 (second series), stronger effect = lower value 1.01 | S. cerevisiae deletion strains, locus YKL085W, strain MDH1, stronger effect = lower value 1.01 | S. cerevisiae deletion strains, locus YKL160W, strain elf1, stronger effect = lower value 1 | S. cerevisiae deletion strains, locus YKL190W, strain CNB1, stronger effect = lower value 1 | S. cerevisiae deletion strains, locus YKR001C, strain vps1, stronger effect = lower value 1.02 | S. cerevisiae deletion strains, locus YKR026C, strain gcn3, stronger effect = lower value 1.01 | S. cerevisiae deletion strains, locus YKR091W, strain srl3, stronger effect = lower value 0.998 | S. cerevisiae deletion strains, locus YLL001W, strain dnm1, stronger effect = lower value 1 | S. cerevisiae deletion strains, locus YLL026W, stronger effect = lower value 0.999 | S. cerevisiae deletion strains, locus YLL041C, strain sdh2, stronger effect = lower value 0.999 | S. cerevisiae deletion strains, locus YLR027C, strain aat2, stronger effect = lower value 1.01 | S. cerevisiae deletion strains, locus YLR039C, strain RIC1, stronger effect = lower value 1.04 | S. cerevisiae deletion strains, locus YLR058C, strain SHM2, stronger effect = lower value 1 | S. cerevisiae deletion strains, locus YLR102C, strain apc9, stronger effect = lower value 1.01 | S. cerevisiae deletion strains, locus YLR113W, strain HOG1, stronger effect = lower value 1 | S. cerevisiae deletion strains, locus YLR221C, strain rsa3, stronger effect = lower value 0.975 | S. cerevisiae deletion strains, locus YLR258W, strain gsy2, stronger effect = lower value 0.999 | S. cerevisiae deletion strains, locus YLR262C, strain YPT6 (second series), stronger effect = lower value 1.02 | S. cerevisiae deletion strains, locus YLR262C, strain YPT6, stronger effect = lower value 1 | S. cerevisiae deletion strains, locus YLR268W, strain sec22, stronger effect = lower value 1.05 | S. cerevisiae deletion strains, locus YLR320W, strain mms22, stronger effect = lower value 0.99 | S. cerevisiae deletion strains, locus YLR330W, strain CHS5, stronger effect = lower value 1.01 | S. cerevisiae deletion strains, locus YLR342W, strain FKS1 (second series), stronger effect = lower value 1.02 | S. cerevisiae deletion strains, locus YLR342W, strain FKS1, stronger effect = lower value 0.996 | S. cerevisiae deletion strains, locus YLR357W, strain rsc2, stronger effect = lower value 1.01 | S. cerevisiae deletion strains, locus YLR370C, strain arc18, stronger effect = lower value 0.995 | S. cerevisiae deletion strains, locus YLR371W, strain rom2, stronger effect = lower value 1.01 | S. cerevisiae deletion strains, locus YLR384C, strain iki3, stronger effect = lower value 1.01 | S. cerevisiae deletion strains, locus YLR418C, strain cdc73, stronger effect = lower value 0.972 | S. cerevisiae deletion strains, locus YML016C, strain PPZ1, stronger effect = lower value 0.999 | S. cerevisiae deletion strains, locus YML032C, strain rad52, stronger effect = lower value 1.02 | S. cerevisiae deletion strains, locus YML120C, strain ndi1, stronger effect = lower value 1.02 | S. cerevisiae deletion strains, locus YML124C, strain tub3, stronger effect = lower value 1.01 | S. cerevisiae deletion strains, locus YMR058W, strain fet3, stronger effect = lower value 1.01 | S. cerevisiae deletion strains, locus YMR078C, strain ctf18, stronger effect = lower value 1 | S. cerevisiae deletion strains, locus YMR125W, strain sto1, stronger effect = lower value 1 | S. cerevisiae deletion strains, locus YMR129W, stronger effect = lower value 0.998 | S. cerevisiae deletion strains, locus YMR205C, strain PFK2, stronger effect = lower value 1.01 | S. cerevisiae deletion strains, locus YMR223W, strain ubp8, stronger effect = lower value 0.994 | S. cerevisiae deletion strains, locus YMR231W, strain pep5, stronger effect = lower value 0.997 | S. cerevisiae deletion strains, locus YMR263W, strain SAP30, stronger effect = lower value 1 and 0.995 | S. cerevisiae deletion strains, locus YMR307W, strain GAS1, stronger effect = lower value 1.04 and 1.01 | S. cerevisiae deletion strains, locus YNL067W, strain RPL9B, stronger effect = lower value 0.995 | S. cerevisiae deletion strains, locus YNL071W, strain lat1, stronger effect = lower value 0.996 | S. cerevisiae deletion strains, locus YNL153C, strain GIM3, stronger effect = lower value 1 | S. cerevisiae deletion strains, locus YNL175C, strain NOP13, stronger effect = lower value 0.987 | S. cerevisiae deletion strains, locus YNL183C, strain NPR1, stronger effect = lower value 0.933 | S. cerevisiae deletion strains, locus YNL197C, strain WHI3, stronger effect = lower value 0.967 | S. cerevisiae deletion strains, locus YNL209W, strain ssb2, stronger effect = lower value 1 | S. cerevisiae deletion strains, locus YNL224C, strain SQS1, stronger effect = lower value 0.995 | S. cerevisiae deletion strains, locus YNL233W, strain BNI4, stronger effect = lower value 1 | S. cerevisiae deletion strains, locus YNL248C, strain rpa49, stronger effect = lower value 0.969 | S. cerevisiae deletion strains, locus YNL250W, strain rad50, stronger effect = lower value 1 | S. cerevisiae deletion strains, locus YNL271C, strain bni1, stronger effect = lower value 1.01 | S. cerevisiae deletion strains, locus YNL298W, strain CLA4, stronger effect = lower value 1.03 | S. cerevisiae deletion strains, locus YNL307C, strain MCK1, stronger effect = lower value 1.01 | S. cerevisiae deletion strains, locus YNL322C, strain KRE1 (second series), stronger effect = lower value 1.01 | S. cerevisiae deletion strains, locus YNL322C, strain KRE1, stronger effect = lower value 1 | S. cerevisiae deletion strains, locus YNR049C, strain mso1, stronger effect = lower value 0.993 | S. cerevisiae deletion strains, locus YNR052C, strain pop2, stronger effect = lower value 1.01 | S. cerevisiae deletion strains, locus YOL006C, strain TOP1, stronger effect = lower value 1.02 | S. cerevisiae deletion strains, locus YOL012C, strain htz1 0.947 | S. cerevisiae deletion strains, locus YOL147C, strain pex11, stronger effect = lower value 1.01 | S. cerevisiae deletion strains, locus YOR001W, strain rrp6, stronger effect = lower value 1.01 | S. cerevisiae deletion strains, locus YOR061W, strain CKA2, stronger effect = lower value 0.999 | S. cerevisiae deletion strains, locus YOR069W, strain VPS5, stronger effect = lower value 1 | S. cerevisiae deletion strains, locus YOR070C, strain gyp1, stronger effect = lower value 0.991 | S. cerevisiae deletion strains, locus YOR080W, strain dia2, stronger effect = lower value 1.01 | S. cerevisiae deletion strains, locus YOR083W, strain WHI5 (second series), stronger effect = lower value 0.969 | S. cerevisiae deletion strains, locus YOR083W, strain WHI5, stronger effect = lower value 0.989 | S. cerevisiae deletion strains, locus YOR106W, strain vam3, stronger effect = lower value 1.02 | S. cerevisiae deletion strains, locus YOR136W, strain idh2, stronger effect = lower value 0.993 | S. cerevisiae deletion strains, locus YOR144C, strain elg1, stronger effect = lower value 1.01 | S. cerevisiae deletion strains, locus YOR184W, strain ser1, stronger effect = lower value 0.98 | S. cerevisiae deletion strains, locus YOR231W, strain MKK1, stronger effect = lower value 1.01 | S. cerevisiae deletion strains, locus YOR265W, strain rbl2, stronger effect = lower value 0.996 | S. cerevisiae deletion strains, locus YOR270C, strain vph1, stronger effect = lower value 1.01 | S. cerevisiae deletion strains, locus YOR290C, strain snf2, stronger effect = lower value 0.991 | S. cerevisiae deletion strains, locus YOR316C, strain cot1, stronger effect = lower value 1.01 | S. cerevisiae deletion strains, locus YPL051W, strain arl3, stronger effect = lower value 0.993 | S. cerevisiae deletion strains, locus YPL055C, strain LGE1, stronger effect = lower value 1.02 | S. cerevisiae deletion strains, locus YPL078C, strain atp4, stronger effect = lower value 1.01 | S. cerevisiae deletion strains, locus YPL106C, strain sse1, stronger effect = lower value 0.995 | S. cerevisiae deletion strains, locus YPL240C, strain hsp82, stronger effect = lower value 1 | S. cerevisiae deletion strains, locus YPL241C, strain CIN2, stronger effect = lower value 1 and 0.998 | S. cerevisiae deletion strains, locus YPL256C, strain CLN2, stronger effect = lower value 0.99 | S. cerevisiae deletion strains, locus YPR119W, strain clb2, stronger effect = lower value 1 | S. cerevisiae deletion strains, locus YPR141C, strain kar3, stronger effect = lower value 1.01 | S. cerevisiae deletion strains, locus YPR163C, strain tif3, stronger effect = lower value 1.02 | S. cerevisiae deletion strains, locus YPR167C, strain met16, stronger effect = lower value 1.01 | S. cerevisiae deletion strains, strain wtn01, stronger effect = lower value 1.01 | S. cerevisiae strains, strain wild type, stronger effect = lower value 0.997
